PubChem BioAssay AID1159580 (chemical genetic matrix, 2015)
Values joined by “and” are separate entries in the source; they are usually repeats but may differ in a detail not shown here. Identical values can stand only once. The whole screen tested about 5,500 compounds, of which about 2,000 (36%) were called active. About 18% were inconclusive and are not listed. No stated cut-off is given here; in the data, active means normalized growth mostly below about 0.91 (no sharp cut-off); inconclusive means no clear call, values can overlap the other calls; inactive means mostly above about 0.92. This is one part of the list.

Experiment: chemical genetic growth profiling, strain panel (AID 1159580);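 further: tested at 20 µM; growth read once vehicle control cultures reached saturation at 30 °C; 1 = growth at the plate median or of vehicle wells; lower values mean less growth of the strain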
Details: S. cerevisiae deletion strains, growth OD

Measured: normalized growth

CN1CCc2cccc3c2C1Cc1ccc(O)c(O)c1-3 (stereo not drawn)
inactive: locus YAL013W, strain DEP1, active compounds read low 1.01 | locus YAL040C, strain CLN3, active compounds read low 0.989 | locus YBR009C, strain hhf1, active compounds read low 0.929 | locus YBR021W, strain FUR4, active compounds read low 1.01 | locus YBR171W, strain sec66, active compounds read low 0.949 | locus YBR229C, strain ROT2, active compounds read low 1.01 | locus YCL016C, strain dcc1, active compounds read low 0.925 | locus YCL029C, strain bik1, active compounds read low 0.995 | locus YCL069W, strain vba3, active compounds read low 0.978 | locus YCR088W, strain abp1, active compounds read low 0.986 | locus YDL005C, strain med2, active compounds read low 1.02 | locus YDL035C, strain GPR1, active compounds read low 1.04 | locus YDL040C, strain nat1, active compounds read low 0.977 | locus YDL074C, strain BRE1, active compounds read low 1.01 | locus YDL101C, strain DUN1, active compounds read low 1.01 | locus YDL134C, strain PPH21, active compounds read low 1.03 | locus YDL185W, strain tfp1, active compounds read low 1 | locus YDL192W, strain arf1, active compounds read low 0.997 | locus YDR001C, strain nth1, active compounds read low 1.01 | locus YDR101C, strain arx1, active compounds read low 0.973 | locus YDR137W, strain rgp1, active compounds read low 0.996 | locus YDR159W, strain sac3, active compounds read low 0.987 | locus YDR162C, strain NBP2, active compounds read low 1.03 | locus YDR195W, strain ref2 1.02 | locus YDR318W, strain mcm21, active compounds read low 0.992 | locus YDR335W, strain msn5, active compounds read low 0.923 | locus YDR388W, active compounds read low 0.993 | locus YDR502C, strain sam2, active compounds read low 0.999 | locus YEL003W, strain gim4, active compounds read low 0.942 | locus YEL037C, strain rad23, active compounds read low 0.962 | locus YEL061C, strain CIN8 (second series), active compounds read low 0.971 | locus YEL061C, strain CIN8, active compounds read low 1.01 | locus YER002W, strain NOP16, active compounds read low 0.982 | locus YER016W, strain bim1, active compounds read low 0.979 | locus YER110C, active compounds read low 0.985 | locus YER111C, strain swi4, active compounds read low 0.996 | locus YER155C, strain BEM2, active compounds read low 1 | locus YER167W, strain BCK2, active compounds read low 1.03 | locus YGL078C, strain dbp3, active compounds read low 0.983 | locus YGL086W, strain mad1, active compounds read low 1 | locus YGL167C, strain pmr1, active compounds read low 0.985 | locus YGL227W, strain vid30, active compounds read low 1.02 | locus YGL240W, strain doc1, active compounds read low 0.929 | locus YGL248W, strain PDE1, active compounds read low 1.01 | locus YGL253W, strain hxk2, active compounds read low 0.969 | locus YGR135W, strain pre9, active compounds read low 1 | locus YGR229C, strain SMI1, active compounds read low 1.02 | locus YGR252W, strain gcn5, active compounds read low 1.01 | locus YHR030C, strain SLT2, active compounds read low 1.01 and 1.02 | locus YHR079C, strain IRE1 (second series), active compounds read low 0.994 | locus YHR079C, strain IRE1, active compounds read low 1.05 | locus YHR094C, strain hxt1, active compounds read low 0.99 | locus YHR129C, strain ARP1, active compounds read low 1.01 | locus YHR200W, strain rpn10, active compounds read low 0.997 | locus YIL066C, strain RNR3, active compounds read low 1.03 | locus YIL073C, strain SPO22, active compounds read low 1.03 | locus YIL125W, strain kgd1, active compounds read low 0.989 | locus YIR030C, strain dcg1, active compounds read low 1 | locus YJL092W, strain hpr5, active compounds read low 0.979 | locus YJL095W, strain BCK1, active compounds read low 0.998 and 1.04 | locus YJL115W, strain asf1, active compounds read low 0.999 | locus YJL129C, strain trk1, active compounds read low 1.07 | locus YJL134W, strain LCB3, active compounds read low 1 | locus YJL154C, strain vps35, active compounds read low 1.01 | locus YJL168C, strain set2, active compounds read low 0.989 | locus YJL187C, strain SWE1 (second series), active compounds read low 1.01 | locus YJR043C, strain POL32, active compounds read low 1.03 | locus YJR066W, strain TOR1, active compounds read low 0.989
active: locus YAL021C, strain ccr4, active compounds read low 0.83 | locus YAL026C, strain drs2, active compounds read low 0.862 | locus YAL030W, strain snc1, active compounds read low 0.866 | locus YBL061C, strain skt5, active compounds read low 0.865 | locus YBR023C, strain chs3, active compounds read low 0.85 | locus YBR231C, strain swc5, active compounds read low 0.785 | locus YBR279W, strain paf1, active compounds read low 0.924 | locus YCL011C, strain gbp2, active compounds read low 0.883 | locus YCL061C, strain MRC1 (second series), active compounds read low 0.611 | locus YDR069C, strain doa4, active compounds read low 0.573 | locus YDR297W, strain sur2, active compounds read low 0.88 | locus YDR334W, strain swr1, active compounds read low 0.873 | locus YDR363W, strain ESC2, active compounds read low 0.823 | locus YDR392W, strain spt3, active compounds read low 0.534 | locus YER015W, strain faa2, active compounds read low 0.784 | locus YER155C, strain BEM2 (second series), active compounds read low 0.861 | locus YFR010W, strain ubp6, active compounds read low 0.882 | locus YGL173C, strain kem1, active compounds read low 0.725 | locus YHR013C, strain ard1, active compounds read low 0.818 | locus YHR027C, strain rpn1, active compounds read low 0.826 | locus YHR142W, strain chs7, active compounds read low 0.867 | locus YJL095W, strain BCK1 (second series), active compounds read low 0.906 | locus YJL164C, strain tpk1, active compounds read low 0.874 | locus YJL166W, strain qcr8, active compounds read low 0.742 | locus YJL187C, strain SWE1, active compounds read low 0.887
